Assay outcomes deposited in PubChem BioAssay by National Center for Advancing Translational Sciences (NCATS).
TDP1 inh – inhibitors of human tyrosyl-DNA phosphodiesterase TDP1; recombinant TDP1, AlphaScreen DNA substrate cleavage; Potency, µM (titrated, usually from 130 µM), for inactives: top-dose activity change, negative = inhibition, actives largely listed as inhibitors; Q9NUW8; AID 485290; 350,000 compounds, 0.28% hits; note: potency is the fitted concentration of half-maximal effect; % is set by controls: 0 for no effect and ±100 for the full control effect; nearly all actives have a fitted effect of over 40% in size
Target sequence (Q9NUW8 whole entry, looked up): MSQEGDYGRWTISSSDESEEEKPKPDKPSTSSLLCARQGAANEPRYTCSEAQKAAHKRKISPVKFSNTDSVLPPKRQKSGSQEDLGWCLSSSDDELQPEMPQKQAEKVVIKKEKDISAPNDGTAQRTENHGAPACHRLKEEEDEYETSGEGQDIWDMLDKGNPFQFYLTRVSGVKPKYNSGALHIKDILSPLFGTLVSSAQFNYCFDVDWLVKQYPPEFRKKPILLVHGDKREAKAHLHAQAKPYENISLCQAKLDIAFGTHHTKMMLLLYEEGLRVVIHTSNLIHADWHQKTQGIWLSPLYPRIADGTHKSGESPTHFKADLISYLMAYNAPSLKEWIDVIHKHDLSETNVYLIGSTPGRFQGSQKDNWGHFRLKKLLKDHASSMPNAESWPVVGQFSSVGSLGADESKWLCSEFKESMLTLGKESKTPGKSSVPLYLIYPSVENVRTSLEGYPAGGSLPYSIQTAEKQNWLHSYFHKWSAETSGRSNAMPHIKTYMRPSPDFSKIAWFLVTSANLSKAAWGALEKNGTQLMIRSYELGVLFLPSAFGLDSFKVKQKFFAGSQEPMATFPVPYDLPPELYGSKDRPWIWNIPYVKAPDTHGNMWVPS
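Compounds were preincubated with Tdp1 (1 nM final) for 15 min at room temperature before substrate (15 nM final) started a 5 min reaction; beads (10 ug/ml final) were then added for 10 min before AlphaScreen detection.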
IL1B secr inh – blocks inflammasome-driven IL-1 beta release; THP-1 LPS/ATP IL-1B secretion, AlphaLISA, 16 h; active compounds read low; AID 743279; activity change, % at 57.5 µM; 360,000 compounds, 4.7% hits; in the data active = activity change below about -50%; inconclusive = mostly about -30% to -49%; note: % is set by controls: 0 for no effect and ±100 for the full control effect
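Secreted IL-1B measured by AlphaLISA bead assay after 16 h compound exposure of THP-1 cells; compounds (final up to 57.5 uM) added 1 h before LPS (250 ng/mL) and ATP (1.25 mM) stimulation; lower signal means less secretion.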
HepG2 tox-1 – HepG2 cytotoxicity, counter-screen for TGF-b inhibitors | 410,000 compounds, 0.76% hits | Potency, µM (titrated, usually from 46.1 µM), for inactives: at the highest dose activity change, negative = cytotoxicity, usual class: cytotoxic | AID 588856 | HepG2 CAGA-GFP viability, ATP luminescence, 18 h; note: potency is the fitted concentration of half-maximal effect
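HepG2 CAGA-GFP cells (1000/well, DMEM with 1% FBS) received compound, then TGF-beta at 500 pg/mL final, and were incubated 18 hours at 37 degrees C. Viability was read by CellTiter-Glo luminescence. Media-only wells were set as complete cell-killing and DMSO as no toxicity.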
TDP1 cell CPT – DT40-hTDP1 cell growth loss with CPT. AID 686979. chicken DT40 Tdp1-/-;hTDP1 cells + 20 nM CPT, ATP luminescence, 48 h. 420,000 compounds, 12% hits. Potency, µM (top dose mostly 46.2 µM), for the others: top-dose activity change, negative = growth inhibition, actives largely listed as inhibitors; note: potency is the fitted concentration of half-maximal effect; % is set by controls: 0 for no effect and ±100 for the full control effect; nearly all actives have a fitted effect of over 55% in size
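Chicken DT40 Tdp1-/- cells complemented with human TDP1, 400 cells/well, exposed to compounds plus 20 nM camptothecin for at least 48 h at 37 C; viability read as ATP content by CellTiter-Glo luminescence.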
TGFb SMAD3 inh – TGF-b pathway inhibition | 410,000 compounds, 1.2% hits | HepG2 CAGA-GFP TGF-b/SMAD3 reporter, GFP fluorescence, 18 h; TGF-beta stimulated, 500 pg/mL final | AID 588855 | Potency, µM (doses to about 46.1 µM), inactives show top-dose activity, negative = inhibition, hits mostly inhibitors; note: potency is the fitted concentration of half-maximal effect; % is set by controls: 0 for no effect and ±100 for the full control effect; nearly all actives have a fitted effect of over 65% in size
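Read-out: total well GFP (ex488/em500-530) summed from mean per-cell fluorescence. Cells: HEPG2 CAGA-GFP, 1% FBS DMEM, 18 h at 37 degrees C with 500 pg/mL final TGF-beta. Unstimulated wells served as the full-inhibition control; stimulated DMSO wells = 0%.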
TDP1 cell noCPT – qHTS for Inhibitors of human tyrosyl-DNA phosphodiesterase 1 (TDP1): qHTS in cells in absence of CPT; DT40 Tdp1-/- hTDP1 cells, no CPT, ATP luminescence, 48 h; Potency, µM (doses to about 46.2 µM), inactives show top-dose activity change, negative = growth inhibition, actives largely listed as inhibitors; 420,000 compounds, 15% hits; AID 686978, 2013; note: potency is the fitted concentration of half-maximal effect; % is set by controls: 0 for no effect and ±100 for the full control effect; nearly all actives have a fitted effect of over 55% in size
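Growth of hTDP1-complemented DT40 Tdp1-knockout cells is measured by ATP luminescence after at least 48 hr compound exposure at 37 °C, with DMSO substituting for the 20 nM CPT used in the parallel screen.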
TGFb confirm – TGF-b pathway inhibition, cherry-pick retest; HepG2 CAGA-GFP TGF-b reporter, GFP fluorescence, 18 h; cells stimulated with TGF-beta, 500 pg/mL; shares compounds with TGFb SMAD3 inh; 1,600 compounds, 63% hits; Potency, µM (top dose mostly 46.1 µM), inactives show at the highest dose activity, negative = inhibition, hits mostly inhibitors; AID 720534; note: potency is the fitted concentration of half-maximal effect; % is set by controls: 0 for no effect and ±100 for the full control effect; nearly all actives have a fitted effect of over 65% in size
HepG2 tox-2 – toxic to HepG2 cells in TGF-b counterscreen; shares compounds with TGFb SMAD3 inh; HepG2 CAGA-GFP viability, ATP luminescence, 18 h; cells stimulated with TGF-beta, 500 pg/mL; Potency, µM (series often up to 46.1 µM), for inactives: at the top dose activity, negative = cytotoxicity, actives largely listed as inhibitors; 1,600 compounds, 27% hits; note: potency is the fitted concentration of half-maximal effect; % is set by controls: 0 for no effect and ±100 for the full control effect; nearly all actives have a fitted effect of over 70% in size
TGFb CCL64 inh – TGF-b inhibition, CCL64 orthogonal assay | shares compounds with TGFb SMAD3 inh | CCL64 CAGA-GFP reporter, TGF-b stimulated, GFP fluorescence, 18 h | Potency, µM (doses to about 46.1 µM), for inactives: at the highest dose activity, negative = inhibition, hits mostly inhibitors | 1,600 compounds, 41% hits | AID 720536; note: potency is the fitted concentration of half-maximal effect; nearly all actives have a fitted effect of over 65% in size
COP TGFb inh – TGF-b inhibition validated with COP promoter. Potency, µM (titrated, usually from 46.1 µM), for inactives: top-dose activity, negative = inhibition, most hits filed as inhibitors. shares compounds with TGFb SMAD3 inh. 1,600 compounds, 3% hits. AID 720537. HepG2 COP-GFP TGF-b reporter, GFP fluorescence, 18 h; cells stimulated by added recombinant TGF-beta; note: potency is the fitted concentration of half-maximal effect; nearly all actives have a fitted effect of over 70% in size
* hit, by the source's call; [ ] = remark or other dose. Sampled rows, rich in hits. Any-hit rate of the full collection: about 18%. Unless noted, calls come from the whole dose curve; as a rule, active = well fitted curve in the direction sought with a large enough effect; inconclusive = small, poorly fitted or top-dose-only effect, or another doubt; inactive = no such curve, though single readings can be large; an effect the other way counts as inactive or inconclusive.

Results for CCC(=O)NC(c1ccco1)c1cc(Cl)c2cccnc2c1O (configuration not stated) ?
TDP1 inh: 0%; IL1B secr inh: 157; HepG2 tox-1: -12%; TDP1 cell CPT: inconclusive; TGFb SMAD3 inh: inconclusive; TDP1 cell noCPT: 3.7µM*; TGFb confirm: -30%; HepG2 tox-2: -25%; TGFb CCL64 inh: 9.2µM*; COP TGFb inh: 16%

What do the screens show for `CCC(Oc1ccccc1-c1nnc(-c2ccccc2)o1)C(=O)Nc1ccc(C(C)=O)cc1` (configuration not stated)?
TDP1 inh: 5%; HepG2 tox-1: -12%; TDP1 cell CPT: -15%; TGFb SMAD3 inh: -1%; TDP1 cell noCPT: -22%

What do the screens show for `O=C(c1ccc(CS(=O)(=O)Cc2ccccc2)cc1)N1CCCCC1`?
TDP1 inh: 1%; IL1B secr inh: 39; HepG2 tox-1: 3%; TDP1 cell CPT: -25%; TGFb SMAD3 inh: 0%; TDP1 cell noCPT: -16%

What do the screens show for `Cc1nc(NCc2ccco2)c2c(C)c(C)sc2n1`?
TDP1 inh: -6%; IL1B secr inh: -77*; HepG2 tox-1: -37%; TDP1 cell CPT: 2.1µM*; TGFb SMAD3 inh: 7.9µM*; TDP1 cell noCPT: 1.8µM*; TGFb confirm: 8.2µM*; HepG2 tox-2: 5.2µM*; TGFb CCL64 inh: -99%; COP TGFb inh: 38%

Results for CCCC1=Nc2cc(C(=O)NC(C)c3ccccc3)ccc2Sc2ccc(C)cc21 (configuration not stated) ?
TDP1 inh: 8%; HepG2 tox-1: -6%; TDP1 cell CPT: inconclusive; TGFb SMAD3 inh: inconclusive; TDP1 cell noCPT: inconclusive

Results for COc1ccc([C@H]2CC(=O)C=C(c3ccc(Oc4ccccc4)cc3)C2)cc1OC ?
TDP1 inh: 2%; IL1B secr inh: -3; HepG2 tox-1: -25%; TDP1 cell CPT: 10µM*; TGFb SMAD3 inh: 7.9µM*; TDP1 cell noCPT: 23µM*; TGFb confirm: 9.2µM*; HepG2 tox-2: -21%; TGFb CCL64 inh: inconclusive; COP TGFb inh: -2%

What do the screens show for `CCN1C[C@@H]2[C@@H]3C(=O)N(Cc4ccccc4)C(=O)[C@@H]3[C@](C)(C1=O)N2C(=O)c1ccc(Cl)cc1`?
IL1B secr inh: -1; HepG2 tox-1: -2%; TDP1 cell CPT: -7%; TGFb SMAD3 inh: -8%; TDP1 cell noCPT: -4%
